Structures are written as SMILES. In all, about 340,000 compounds went through this assay and about 1,000 (0.29%) were called active. Cut-off read from the data, not from the text of the source: inconclusive = inhibition above about 27% without an active follow-up result; inactive = below that. Not all results are given here. Entries with a potency or affinity are not part of this list.

These results are taken from PubChem BioAssay AID504329 (Southern Research Specialized Biocontainment Screening …, 2011).

The nature of the assay: H1N1 influenza NS1A inhibitors, functional cell based assay (AID 504329). The following applies: percent inhibition, at 12.5 µM, active compounds read high.
The inhibition is the relative decrease from the control value, in per cent. On to `Cc1ccc(S(=O)(=O)NCCSc2ncccn2)cc1`, for which the inhibition is 2.89% (inactive).

With `C=CCNC(=S)/C(=C(/[O-])c1ccc([N+](=O)[O-])cc1)[n+]1ccccc1`, the inhibition was -7.17% (inactive).

Regarding `COc1ccc(C(=O)COC(=O)CCn2nnc(-c3cccc(O)c3OC)n2)cc1`, the inhibition is -2.1% (inactive).

As to `CN1CCN(C2=C(NS(=O)(=O)c3ccccc3)C(=O)c3ccccc3C2=O)CC1`, the inhibition was -2.49% (inactive).

As to `NC(=O)C1CCN(C2=C(NS(=O)(=O)c3ccccc3)C(=O)c3ccccc3C2=O)CC1`, the inhibition was 24.5% (inactive).

On to `CC(=O)Nc1ccc(S(=O)(=O)NC2=C(N3CCN(c4ccc(F)cc4)CC3)C(=O)c3ccccc3C2=O)cc1`, for which the inhibition was 27.2% (inactive).

Take `CC1CCN(C2=C(NS(=O)(=O)c3ccc(Cl)cc3)C(=O)c3ccccc3C2=O)CC1`: the inhibition is -3.44% (inactive).

With `CC1CCCN(C2=C(NS(=O)(=O)c3ccc(Br)cc3)C(=O)c3ccccc3C2=O)C1` (stereo unspecified), the inhibition is 27.1% (inactive).

`CN(C(=O)c1cccs1)c1ccc(OCC(=O)N2CCC(C(N)=O)CC2)cc1`: the inhibition was -3.1% (inactive).

In the case of `CCOC(=O)C(C#N)=C1CCN(Cc2ccccc2)CC1`, the inhibition was -28.1% (inactive).

In the case of `CCOC(=O)/C(C#N)=C1\C(=O)N(Cc2ccccc2)c2ccccc21`, the inhibition was 13.1% (inactive).

On to `O=C(N/N=C/c1cn(-c2ccccc2)nc1-c1cccnc1)c1ccccc1`, for which the inhibition was -7.1% (inactive).

As for `O=C(c1ccc2ccccc2n1)N1CCN(c2ccccc2)CC1`, the inhibition was -4.44% (inactive).

With `COc1ccc(Nc2ccc3c(c2)=NC2(CCCCC2)[N+]=3[O-])cc1`, the inhibition is 26.2% (inactive).

For `Cc1ccc(NC(=O)c2ccc(Nc3c([N+](=O)[O-])cc([N+](=O)[O-])cc3[N+](=O)[O-])cc2)cc1`, the inhibition was 2.68% (inactive).

As for `CC(=O)c1ccc(Nc2c([N+](=O)[O-])ccc3nonc23)cc1`, the inhibition is 6.86% (inactive).

As for `COc1ccc(NC2=NC3(CCCCC3)N=C(N)N2)cc1`, the inhibition is -15.4% (inactive).

Regarding `COC(=O)C1=C(c2cccc(OC)c2OC)C[C@@H]2CC[C@H]1N2C(=O)NCCS(C)=O` (stereo partly specified), the inhibition was -8.82% (inactive).

For `CC1Cc2ccccc2N1C(=O)COC(=O)c1ccc(Cl)c(S(=O)(=O)N2CCOCC2)c1` (stereo unspecified), the inhibition was 9.33% (inactive).

Take `COC(=O)c1nnn(-c2cccc(Cl)c2)c1C(=O)OC`: the inhibition is -5.37% (inactive).

As for `O=C(CN(Cc1ccc(F)cc1)C(=O)CCC(=O)Nc1nccs1)NCC1CCCO1` (stereo unspecified), the inhibition was -15.5% (inactive).

`O=C(Nc1cccc(-n2cnnn2)c1)c1ccc(C(F)(F)F)cc1`: the inhibition was -1.71% (inactive).

On to `Cc1ccc(S(=O)(=O)c2nc(N3CCOCC3)sc2Cl)cc1`, for which the inhibition was -3.55% (inactive).

For `CC(=O)Nc1ccc(N2N=C(C)C(N=Nc3ccccc3)C2=O)cc1` (stereo unspecified), the inhibition was 22.2% (inactive).

On to `CC1=NN(c2ccccc2)C(=O)C1N=Nc1ccc(S(N)(=O)=O)cc1` (stereo unspecified), for which the inhibition was 1.05% (inactive).

In the case of `CC1=NN(c2ccccc2)C(=O)C1N=Nc1cccc(O)c1` (stereo unspecified), the inhibition was 0.04% (inactive).

With `CC1=NN(c2ccccc2)C(=O)C1N=Nc1ccccc1` (stereo unspecified), the inhibition was -6.95% (inactive).

In the case of `COc1ccc(N2CCN(c3nc4c(C)cccn4c(=O)c3C=C(C#N)C#N)CC2)cc1`, the inhibition was -22.9% (inactive).

In the case of `O=C(NNC(=O)c1cccs1)c1ccncc1`, the inhibition was -2.62% (inactive).

Take `COc1ccc([C@H]2CC(=O)C=C(c3cccc4c3sc3ccccc34)C2)cc1OC`: the inhibition is 7.03% (inactive).

On to `Nc1nc(NC(=O)c2ccccc2)nn1-c1ccccc1`, for which the inhibition was -6.76% (inactive).

For the molecule `Nc1nc(NC(=O)c2ccco2)nn1-c1ccccc1`, the inhibition was 5.18% (inactive).

For the molecule `CCCc1cc(N2CCCC(C(=O)NCC)C2)n2ncnc2n1` (stereo unspecified), the inhibition was -10% (inactive).

As for `NC(=O)C1(N2CCCCC2)CCN(c2ccc3nnc(-c4ccccc4)n3n2)CC1`, the inhibition was -13.3% (inactive).

`Cc1cc2ccccn2c1C(=O)c1cccc([N+](=O)[O-])c1`: the inhibition was 4.98% (inactive).

Turning to `COC(=O)c1cc(C(=O)c2c(C)cc3ccccn23)cc([N+](=O)[O-])c1`, the inhibition was 16.9% (inactive).

On to `O=C(NCCC1=CCCCC1)C(=O)NCCc1ccc(Cl)cc1`, for which the inhibition is 1.14% (inactive).

`C=CC[C@@H](CC(=O)N[C@@H](CO)Cc1ccccc1)C(=O)N[C@H](C)COC(=O)[C@@H](CC=C)Cc1ccc(F)cc1`: the inhibition was -3.08% (inactive).

Take `COc1ccc(/C(=N/Nc2ncnc3ccccc23)C(=O)O)cc1`: the inhibition was 5.64% (inactive).

As for `CCOC(=O)/C(=N\Nc1ncnc2ccccc12)c1ccc(C)cc1`, the inhibition is 12.6% (inactive).

Regarding `O=C(NCc1ccccn1)Nc1cc(Cl)ccc1Cl`, the inhibition was -13.2% (inactive).

Regarding `COc1ccc(CNC(=O)Cn2cc(C(F)(F)F)ccc2=O)cc1`, the inhibition was -8.07% (inactive).

Regarding `CN(C)c1ccc(/C=C2\C(=O)NC(=O)N(Cc3ccc(F)cc3)C2=O)cc1`, the inhibition was -0.15% (inactive).

As to `COc1ccc(/C=C2/C(=O)N(Cc3ccccc3)N=C2C)cc1`, the inhibition is -0.08% (inactive).

Consider `CC1=NN(CCC#N)C(=O)/C1=C/c1ccc(N(C)C)cc1`, for which the inhibition was 18.1% (inactive).

With `CN(C)c1ccc(C=C2C(=O)OC(C)(C)OC2=O)cc1`, the inhibition is 0.66% (inactive).

On to `COc1ccc(CCC(=O)OCC(=O)Nc2ccccc2OC(F)F)cc1OC`, for which the inhibition is -3.13% (inactive).

In the case of `CCOC(=O)C(NC(C)=O)(Nc1ccc(S(=O)(=O)Nc2nccs2)cc1)C(F)(F)F` (stereo unspecified), the inhibition was -7.42% (inactive).

As to `Cc1cccc(-n2c(O)c(C=Nc3cc(O)ccc3C)c3ccccc3c2=O)n1`, the inhibition is 3.61% (inactive).

Regarding `COc1cc(C2C(C(C)=O)=C(O)C(=O)N2CCN(C)C)ccc1O` (stereo unspecified), the inhibition is -16% (inactive).

Regarding `O=C(COC(=O)c1n[nH]c(=O)c2ccccc12)NC1CCCCC1`, the inhibition is -3.19% (inactive).

Regarding `COc1cc(NC(=O)CSCc2ccc(Cl)cc2)c(C(=O)O)cc1OC`, the inhibition was -10.8% (inactive).

Turning to `O=C(Cc1n[nH]c(=O)c2ccccc12)Nc1cc(Cl)ccc1-n1cncn1`, the inhibition was -5.46% (inactive).

In the case of `COc1ccc(C(=O)N/N=C/c2ccc(OC)c(COc3ccc(F)cc3)c2)cc1`, the inhibition is -7.91% (inactive).

With `COc1ccc(C(=O)N/N=C/c2ccc(OC)c(COc3ccccc3)c2)cc1`, the inhibition is -10.8% (inactive).

For the molecule `CCC(CC)NC(=O)CO/N=C/c1ccc(Cl)cc1Cl`, the inhibition is 2.24% (inactive).

For the molecule `O=C(O)C1C2C=CC(C2)C1C(=O)NCCCN1CCOCC1` (stereo unspecified), the inhibition is -16.9% (inactive).

On to `C[C@H](CO)N1C[C@H](C)[C@@H](CN(C)S(=O)(=O)c2cccs2)Oc2ccc(NC(=O)c3ccncc3)cc2C1=O`, for which the inhibition is -5.12% (inactive).

For `CCN(CC)Cc1cc(C(=O)O)c(-c2ccccc2)o1`, the inhibition was -10.3% (inactive).

For the molecule `CC1CCCN(C2=C(NS(=O)(=O)c3ccc(Cl)cc3)C(=O)c3ccccc3C2=O)C1` (stereo unspecified), the inhibition is 3.15% (inactive).

Turning to `NC(=O)C1CCN(C2=C(NS(=O)(=O)c3ccc(Cl)cc3)C(=O)c3ccccc3C2=O)CC1`, the inhibition is -27.5% (inactive).

Regarding `CC(=O)Nc1ccc(S(=O)(=O)NC2=C(N3CCN(C)CC3)C(=O)c3ccccc3C2=O)cc1`, the inhibition was 7.96% (inactive).

On to `CCN1CCN(C2=C(NS(=O)(=O)c3ccc(Br)cc3)C(=O)c3ccccc3C2=O)CC1`, for which the inhibition is 5.79% (inactive).

Consider `CCOC(=O)C1CCN(C2=C(NS(=O)(=O)c3ccc(Cl)cc3)C(=O)c3ccccc3C2=O)CC1`, for which the inhibition is -27.4% (inactive).

Regarding `CCOC(=O)C1CCCN(c2nc3ccccc3nc2NS(=O)(=O)c2ccc(C)cc2)C1` (stereo unspecified), the inhibition was -25.9% (inactive).

`NC(=O)C1CCN(C2=C(NS(=O)(=O)c3ccc(Br)cc3)C(=O)c3ccccc3C2=O)CC1`: the inhibition was 23.9% (inactive).

With `CCOC(=O)C1CCN(C2=C(NS(=O)(=O)c3ccc(Br)cc3)C(=O)c3ccccc3C2=O)CC1`, the inhibition was 27.6% (inactive).

As for `CCCN(CC(=O)Nc1ccccc1C)C(=O)CCNC(=O)c1ccccc1Cl`, the inhibition was 0.78% (inactive).

Take `O=C(c1ccccc1)N1CCCC(C(=O)N2CCc3ccccc3C2)C1` (stereo unspecified): the inhibition is -4.42% (inactive).

Regarding `Cc1ccc(C)c(NCc2n[nH]c(=S)n2-c2ccccc2)c1`, the inhibition was -0.26% (inactive).

For the molecule `O=C(OC(C(=O)NCC1CCCO1)c1ccccn1)c1cccs1` (stereo unspecified), the inhibition is -1.32% (inactive).

With `COc1ccc(NC(=O)COC(=O)CN2C(=O)C3CCCCC3C2=O)cc1OC` (stereo unspecified), the inhibition was -0.56% (inactive).

Regarding `CC(C)C[C@H](NC(=O)C1CCN(C(=O)[C@H](Cc2ccccc2)NC(=O)OC(C)(C)C)CC1)C(=O)O`, the inhibition was -7.8% (inactive).

`COC(=O)CCC(=O)N(CCN(Cc1ccccc1)C(=O)CCC(=O)OC)Cc1ccccc1`: the inhibition was 8.88% (inactive).

`Cc1ccc(N=Nc2c(O)[nH]c(=O)[nH]c2=O)cc1S(=O)(=O)Nc1ccc(Br)cc1`: the inhibition was 9.19% (inactive).

Regarding `CCc1ccc(NC(=O)CN(c2ccc(OC)cc2)S(=O)(=O)c2c(C)[nH]c(=O)[nH]c2=O)cc1`, the inhibition is 2.97% (inactive).

As to `CN1CCN(c2ccc(S(=O)(=O)N3CCCCC3)cc2NC(=O)COc2ccc(F)cc2)CC1`, the inhibition is -7.14% (inactive).

As to `CCc1ccc(C2C(C#N)=C(N)Oc3cc(N)ccc32)cc1` (stereo unspecified), the inhibition was 0.13% (inactive).

Turning to `CCOC(=O)C1=C(C)OC(N)=C(C#N)C1c1cc2cc(C)ccc2nc1N1CCCCC1` (stereo unspecified), the inhibition was -5.59% (inactive).

As for `COc1ccc(C2C(C#N)=C(N)Oc3c2ccc2cccnc32)cc1OC` (stereo unspecified), the inhibition is -15.7% (inactive).

Regarding `CC(=O)C1=C(C)OC(N)=C(C#N)C1c1cc2cccc(C)c2nc1Cl` (stereo unspecified), the inhibition was -6.22% (inactive).

In the case of `C[n+]1cccc(C2C(C#N)=C(N)Oc3c2ccc2ccccc32)c1` (stereo unspecified), the inhibition is -17.7% (inactive).

In the case of `COC(=O)C1=C(C)OC(N)=C(C#N)C1c1cc2cc(C)ccc2nc1Cl` (stereo unspecified), the inhibition was 11.8% (inactive).

`COc1cc(C2C(C#N)=C(N)Oc3c2ccc2ccccc32)ccc1OCC(=O)Nc1ccc(C)cc1` (stereo unspecified): the inhibition is 1.8% (inactive).

Regarding `N#CC1=C(N)Oc2c(ccc3cccnc23)C1c1ccccc1` (stereo unspecified), the inhibition is 25.4% (inactive).

Take `CC(C)(C)c1ccc(CN(Cc2ccccc2)C(c2ccccn2)c2nnnn2C(C)(C)C)cc1` (stereo unspecified): the inhibition was 9.19% (inactive).
